Test results published in PubChem BioAssay (NCATS).
Active and inactive are the calls of the source. The call rests on the fitted dose curve; in most records, active means well fitted inhibition curve with a large enough effect; inconclusive means small, poorly fitted or top-dose-only effect; inactive means flat fitted curve, though single readings scatter.

molecular target: Luciferin 4-monooxygenase (Photinus pyralis) (UniProt P08659); assay: Primary firefly luciferase (FLuc) qHTS assay for identification of artifact compounds. (AID 1845220); conditions: purified firefly luciferase, luminescence, 5 min; series mostly up to 54.1 µM; activity change, negative = inhibition: at the top concentration; further: nearly all actives have a fitted effect of over 60% in size;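 on activity change, negative = inhibition: plate controls were DMSO vehicle for no effect and no enzyme for full effect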
Source text: PI: Alexander Tropsha Ph.D.
UNC Eshelman School of Pharmacy
University of North Carolina, Chapel Hill, North Carolina
Hits from high-throughput screening (HTS) of chemical libraries are often false positives due to their interference with the assay detection technology. In response to this problem, we generated the largest publicly available library of chemical liabilities and developed a free webtool to predict HTS artifacts, both of which are described herein. More specifically, we generated, curated, and integrated HTS datasets for thiol reactivity, redox activity, and luciferase (firefly and nano) activity. Using these curated datasets, we developed and validated several Quantitative Structure-Interference Relationship (QSIR) models to predict nuisance behavior. […] These models were employed for virtual profiling of the National Center for Advancing Translational Science's (NCATS) in-house library, and 256 compounds for each assay were selected for the experimental validation of nuisance behavior. The BA for these external predictions ranged from 58 to 78% for compounds within the applicability domains of the models. […] The models developed in this study, along with aggregation models previously developed by our group (SCAM Detective) were implemented in "Liability Predictor," an online tool which may be used as part of chemical library design or for triaging HTS hits. Both the models and the curated datasets are publicly available at https://liability.mml.unc.edu/.
SEQUENCE No. (e.g., 1, 2, 3, etc.); […] (e.g., Cells, Incubation, Reagent, etc.); VALUE; DESCRIPTION.
1; Reagent; 3 uL; Luciferase substrate mixture.
2; Compounds and control; 16 nL; Kalypsis pin tool (Wako USA) equipped with a 1536-well pin head.
4; Reagent; 1 uL; Luciferase enzyme.
6; Detection; Luminescence, ViewLux microplate reader.
NOTES (numbers refer to Sequence numbers above)
1. 3 uL of luciferase substrate mixture containing D-luciferin and ATP (final concentrations of 10 uM and 10 uM, respectively) in assay buffer (10 mM Mg-acetate, 0.01% Tween-20, 0.05% bovine serum albumin, 50 mM Tris acetate, pH 7.6) was dispensed into all wells of a 1536-well assay plate (solid-bottom white plate; Greiner Bio One, Monroe, NC).
2. A Wako Pin-tool (Wako Automation, Richmond, VA) was used to transfer 16 nL of compounds (consisting of 7-plates in qHTS format, final concentration range 18.3 nM to 114 uM) or control PTC124 (final concentration range 1.22 nM to 40 uM).
3. 15 min. incubation at room temperature protected from light.
4. 1 uL of luciferase enzyme (final concentration 10 nM, Photinus pyralis luciferase) or buffer was dispensed for a final assay volume of 4 uL.
5. Plates were centrifuged (121xg, 15 seconds) and incubated for 5 minutes.
6. Samples were read for luminescence on a ViewLux CCD imager (PerkinElmer). Data were normalized to no-enzyme (0% activity) and no-inhibitor (DMSO; 100%) controls and the resulting percent inhibition data were fitted to a 4-parameter Hill equation using NCATS in-house software.
Potency means the concentration at half of the fitted maximal effect.

Structure (SMILES) | activity change, negative = inhibition | outcome | Potency
c1cnc2cc3c(cc2n1)C1CNCC3C1 | -9.71% (inactive) |  | 
Clc1ccc(C(Cn2ccnc2)OCc2c(Cl)cccc2Cl)c(Cl)c1 (stereo unspecified) |  | inactive | 
Cc1ccc(Nc2nccc(N(C)c3ccc4c(C)n(C)nc4c3)n2)cc1S(N)(=O)=O |  | inactive | 
CN(C)C(=O)[C@H](O)[C@H](Cc1ccccc1)NC(=O)c1cc2cc(Cl)ccc2[nH]1 | 3.08% (inactive) |  | 
CCC(C)(Oc1ccc(C2(c3ccc(OC(C)(CC)C(=O)O)cc3)CCCCC2)cc1)C(=O)O (stereo unspecified) | -1.88% (inactive) |  | 
Cc1ccc(NC(=O)c2ccc(CN3CCN(C)CC3)cc2)cc1Nc1nccc(-c2cccnc2)n1 |  |  | 19 µM (active)
CCC1=C(C)CN(C(=O)NCCc2ccc(S(=O)(=O)NC(=O)NC3CCC(C)CC3)cc2)C1=O (stereo unspecified) | -4.29% (inactive) |  | 
O=C(O)c1cccc(-c2noc(-c3ccccc3F)n2)c1 |  |  | 0.0067 µM (active)
CC(C)C[C@H](NC(=O)[C@H](Cc1ccccc1)NC(=O)c1cnccn1)B(O)O |  | inactive | 
CCCS(=O)c1ccc2nc(NC(=O)OC)[nH]c2c1 (stereo unspecified) | -18.9% (inactive) |  | 
Cc1nccn1CC1CCc2c(c3ccccc3n2C)C1=O (stereo unspecified) |  | inactive | 
COc1ccccc1N1CCN(CCN(C(=O)C2CCCCC2)c2ccccn2)CC1 | 4.56% (inactive) |  | 
COc1ccc2cc([C@H](C)C(=O)O)ccc2c1 | -18.7% (inactive) |  | 
COCCCOc1ccnc(CS(=O)c2nc3ccccc3[nH]2)c1C (stereo unspecified) | -6.93% (inactive) |  | 
O=C(NOCC1CC1)c1ccc(F)c(F)c1Nc1ccc(I)cc1Cl |  | inactive | 
Cc1nc(Nc2ncc(C(=O)Nc3c(C)cccc3Cl)s2)cc(N2CCN(CCO)CC2)n1 | -1.67% (inactive) |  | 

Structure (SMILES) | activity change, negative = inhibition | outcome | Potency
CC(=O)O[C@H]1C(=O)[C@@]2(C)C([C@H](OC(=O)c3ccccc3)[C@]3(O)C[C@H](OC(=O)[C@H](O)[C@@H](NC(=O)c4ccccc4)c4ccccc4)C(C)=C1C3(C)C)[C@]1(OC(C)=O)CO[C@@H]1C[C@@H]2O (stereo partly specified) | -9.23% (inactive) |  | 
N[C@@H](Cc1cc(I)c(Oc2cc(I)c(O)c(I)c2)c(I)c1)C(=O)O | 3.81% (inactive) |  | 
CN(C)CCCC1(c2ccc(F)cc2)OCc2cc(C#N)ccc21 (stereo unspecified) | -7.77% (inactive) |  | 
O=C(OC1C[C@H]2CC[C@@H](C1)[N+]21CCCC1)C(O)(c1ccccc1)c1ccccc1 (stereo partly specified) |  | inactive | 
CN(c1nccc(=O)[nH]1)C1CCN(c2nc3ccccc3n2Cc2ccc(F)cc2)CC1 |  | inactive | 
CC(=O)NC[C@H]1CN(c2ccc(N3CCOCC3)c(F)c2)C(=O)O1 |  | inactive | 
COc1cc2c(N3CCN(C(=O)Nc4ccc(OC(C)C)cc4)CC3)ncnc2cc1OCCCN1CCCCC1 | 1.96% (inactive) |  | 
Cc1cc2c(s1)Nc1ccccc1N=C2N1CCN(C)CC1 |  | inactive | 
CC(C)c1nc(CN(C)C(=O)N[C@H](C(=O)N[C@@H](Cc2ccccc2)C[C@H](O)[C@H](Cc2ccccc2)NC(=O)OCc2cncs2)C(C)C)cs1 | 3.3% (inactive) |  | 
C=C(c1ccc(C(=O)O)cc1)c1cc2c(cc1C)C(C)(C)CCC2(C)C | -16.2% (inactive) |  | 
OC(CN1CCN(c2cccc(Cl)c2)CC1)C(c1ccccc1)c1ccccc1 (stereo unspecified) |  | inactive | 
COc1c(O)cc2c(c1O)[C@@H]1O[C@H](CO)[C@@H](O)[C@H](O)[C@H]1OC2=O | -2.1% (inactive) |  | 
COc1cc(Nc2c(C#N)cnc3cc(OCCCN4CCN(C)CC4)c(OC)cc23)c(Cl)cc1Cl | -0.985% (inactive) |  | 
COc1ccc(C2(C#N)CCC(C(=O)O)CC2)cc1OC1CCCC1 (stereo unspecified) | -0.706% (inactive) |  | 
CCN(CCO)CCCC(C)Nc1ccnc2cc(Cl)ccc12 (stereo unspecified) | -0.741% [at 6.45 µM] (inactive) |  | 
